Consider seven compounds from PubChem BioAssay (NCI).

Common to all, as to assay: NCI-60 one-dose screen, 48 h (100 = growth as untreated, 0 = no growth, -100 = all killed)
What all share (settings): 10 µM unless noted

Assay [1] has as its system DU-145 prostate.
The test system of assay [2] is K-562 leukemia.
Assay [3] relates to MALME-3M melanoma.
Assay [4] deals with MDA-MB-231 breast.
The subject of assay [5] is RXF 393 renal.
The subject of assay [6] is SF-268 CNS.
For assay [7], the system named is SF-295 CNS.
Assay [8] relates to SF-539 CNS.
Assay [9] has as its system UACC-257 melanoma.
In assay [10] the test system is M14 melanoma.
In assay [11] the test system is HCT-15 colon.
Assay [12] concerns HT29 colon.
For assay [13], the system named is SNB-75 CNS.
The subject of assay [14] is SNB-19 CNS.
Assay [15] concerns U251 CNS.
Assay [16] has as its system PC-3 prostate.
Assay [17] concerns SK-MEL-5 melanoma.
For assay [18], the system named is UACC-62 melanoma.
The subject of assay [19] is LOX IMVI melanoma.
Assay [20] concerns SK-MEL-28 melanoma.

This is part of a sample that, as a whole, favours compounds with a hit. Of some 83,000 tested, about 20% had one in any assay.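 Compound tested at a single concentration for 48 hours in 96-well plates; a percent growth value below 10 was scored as active.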 Values without a mark were called inactive. Calls of active or inactive are those of the source.

In the case of `N#Cc1c(N)nc(Cl)c(C#N)c1C(=O)c1ccccc1`, the growth is 52.1% in assay [1]; 5.81% (active) in assay [2]; 42.3% in assay [3]; 26.3% in assay [4]; -2.56% (active) in [5]; 38.6% in [6]. The growth in assay [7] was 56.1%; in [8], 15.2%; in assay [9], 69.4%; in [10], 35%; in [11] it was 18.4%; in [12], 18.3%. For the same compound, the growth in [13] was 50%; in assay [14], 31.2%; in assay [15], 30.1%; in assay [16], 37.5%; in assay [17], 23.1%; in [18], 36.3%. Also, the growth in [19] was 12%; in [20] it was 11.6%.

With `CCCCCC/C=N/Nc1ccc([N+](=O)[O-])cn1`, the growth in assay [1] was 103%; in assay [2], 96.7%; in assay [3], 98.1%; in [4], 98.7%; in [5], 104%; in assay [6] it was 103%. For the same compound, the growth is 95.3% in assay [7]; 93.7% in assay [8]; 88.7% in assay [9]; 90.4% in [10]; 102% in assay [11]; 81.5% in [12]. For the same compound, the growth was 105% in assay [13]; 108% in assay [14]; 110% in assay [15]; 93.2% in assay [16]; 113% in [17]; 102% in assay [18]. In addition, the growth is 83.2% in [19] and 109% in assay [20].

For the compound `C=CCOc1ccc(/C(Cl)=N/N=C(\Cl)c2cc(OC)c(OC)c(OC)c2)cc1`, the growth in assay [1] is 70%; in [2], 69.4%; in assay [3], 90.9%; in assay [4], 82.4%; in assay [5], 58.7%; in [6] it was 85.5%. For the same compound, the growth in assay [7] is 87.9%; in [8], 88.8%; in assay [9], 53.3%; in assay [10] it was 73.4%; in assay [11] it was 67.3%; in assay [12], 53.2%. For the same compound, the growth was 104% in [13]; 80.7% in assay [14]; 72.8% in [15]; 65.1% in assay [16]; 68.5% in assay [17]; 64.5% in [18]. Further, the growth in assay [19] is 80.5%; in assay [20], 88.1%.

On to `CC1(C)CC(=O)C2=C(C1)OC1=C(C(=O)CC(C)(C)C1)C2c1ccc(OCc2cn(-c3ccc(F)cc3F)nn2)cc1`, for which the growth in [1] is 92.2%; in assay [2] it was 73.8%; in assay [3], 89.6%; in assay [4], 91.8%; in assay [5] it was 107%; in assay [6], 84.9%. For the same compound, the growth is 95.5% in assay [7]; 99.8% in assay [8]; 83.3% in assay [9]; 87.3% in [10]; 105% in assay [11]; 96.9% in [12]. The growth in [13] was 104%; in [14] it was 99.9%; in [15], 91.7%; in assay [16] it was 77.7%; in assay [17], 58.4%; in assay [18], 58.6%. The growth was 97.7% in [19] and 103% in assay [20].

As for `C=CC(=O)Nc1cccc(Nc2nc(Nc3ccc(OCCOC(F)F)cc3)ncc2F)c1`, the growth is 34.7% in assay [1]; 19.9% in assay [2]; 46.3% in assay [3]; 66.3% in [4]; 9.55% (active) in assay [5]; 40.5% in assay [6]. Also, the growth is 52.5% in assay [7]; 31.4% in assay [8]; 52.7% in [9]; 29% in [10]; 22.4% in assay [11]; 33.8% in assay [12]. Moreover, the growth in [13] was 4.93% (active); in assay [14], 55.7%; in assay [15], 30.1%; in assay [16], 40.7%; in [17], 79.6%; in [18] it was 24.1%. Further, the growth in assay [19] is 18%; in [20], 68%.

Regarding `CC(=O)N1N=C2N(Cc3ccccc3)C(=O)c3c(sc4c3CCCC4)N2C1c1cn(-c2ccccc2)nc1-c1ccc(Cl)cc1` (stereo not given), the growth in assay [1] is 112%; in assay [2], 93.4%; in [3] it was 99.9%; in [4], 99.1%; in [5] it was 101%; in assay [6] it was 100%. Besides, the growth in assay [7] was 109%; in [8], 92.6%; in [9] it was 113%; in [10], 100%; in assay [11], 96.9%; in [12], 107%. Further, the growth in assay [13] is 99.3%; in assay [14] it was 94.2%; in assay [15], 87.2%; in [16], 92.6%; in assay [17] it was 102%; in assay [18], 95.5%. Further, the growth is 92.9% in [19] and 104% in [20].

Take `CC(=O)N[C@@H](CNC(=O)c1cc(NC(=O)c2cc(NC(=O)c3cc(NC(=O)c4nccn4C)cn3C)cn2C)cn1C)CC(=O)Nc1cn(C)c(C(=O)Nc2cc(C(=O)Nc3cc(C(=O)Nc4cc(C(=O)NCCCN(C)CCCNC(=O)c5cccc(C(=O)O)c5)n(C)c4)n(C)c3)n(C)c2)n1`: the growth in assay [1] was 53.3%; in [2], 105%; in assay [3], 122%; in [4], 113%; in [5], 97.6%; in assay [6], 95.9%. The growth in assay [7] is 47.8%; in [8], 107%; in [9] it was 113%; in assay [10], 89.9%; in [11] it was 103%; in assay [12], 67.6%. Moreover, the growth in assay [13] is 107%; in [14], 86.3%; in assay [15], 64%; in [16], 88.6%; in [17], 96.6%; in [18], 59.1%. Besides, the growth in assay [19] was 80.7%; in assay [20], 107%.
